Sampled rows, rich in hits. Any-hit rate of the full collection: about 5.9%.
GLP-1R agonist: activates the human GLP-1 receptor | HEK293 GLP-1R CRE-luciferase, luminescence, 4-6 h; cells express a hypersensitive GLP-1R form | hit rate 0.007% among 380,000 | Potency, µM (titrated, usually from 45.6 µM), without a hit: top-dose activation, actives largely listed as activators; further: % of control where 0% means no effect
Target sequence (P43220 whole entry, looked up): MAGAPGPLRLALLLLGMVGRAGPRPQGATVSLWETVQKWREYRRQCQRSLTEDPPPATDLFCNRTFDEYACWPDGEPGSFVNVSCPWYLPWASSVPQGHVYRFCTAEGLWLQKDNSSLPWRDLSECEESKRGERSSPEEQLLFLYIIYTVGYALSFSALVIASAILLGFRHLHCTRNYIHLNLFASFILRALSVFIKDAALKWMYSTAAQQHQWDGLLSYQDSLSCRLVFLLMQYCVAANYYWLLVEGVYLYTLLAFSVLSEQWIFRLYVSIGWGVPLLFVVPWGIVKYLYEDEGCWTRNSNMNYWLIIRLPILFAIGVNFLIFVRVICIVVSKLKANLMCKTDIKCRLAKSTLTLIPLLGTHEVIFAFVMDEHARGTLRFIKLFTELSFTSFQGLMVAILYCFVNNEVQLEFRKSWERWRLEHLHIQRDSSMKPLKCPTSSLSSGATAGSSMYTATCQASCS
RORgamma inh: inhibitors of mouse ROR gamma transcriptional activity | Drosophila S2 Gal4-RORgamma UAS-luciferase reporter, 20 h | hit rate 5.4% among 310,000 | Potency, µM (highest dose often 53.6 µM), inactives show at the top dose activity change, negative = inhibition, actives largely listed as inhibitors | AID 2551; further: on the % scale 0 is the no-effect control and ±100 the full control effect; nearly all actives have a fitted effect of over 60% in size
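Compounds are pin-transferred onto Drosophila Schneider cells expressing a copper-inducible Gal4–ROR gamma transactivation domain fusion. After 1 hr, copper sulfate is added to 700 uM final; luciferase is read 20 hr later.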
GLP1R inv ag: GLP-1 receptor (human) inverse agonism | P43220 | HEK293 GLP-1R CRE-luciferase, luminescence, 24 h; GLP-1R form is constitutively active | Potency, µM (top dose mostly 38.3 µM), without a hit: at the highest dose activity change, negative = inhibition, most hits filed as inhibitors | hit rate 1.6% among 410,000; further: on the % scale 0 is the no-effect control and ±100 the full control effect; nearly all actives have a fitted effect of over 55% in size
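Using stably transfected HEK293 (constitutively active GLP-1R, cAMP-luciferase reporter), compounds were incubated 24 hr and luciferase measured by luminescence.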
Gal4-VP16 FLuc: inhibits Gal4-VP16 luciferase reporter, ROR gamma counter-screen; Drosophila S2 Gal4-VP16 UAS-luciferase, luminescence, 20 h; Potency, µM (titrated, usually from 53.6 µM), for inactives: at the highest dose activity, negative = inhibition, hits mostly inhibitors; hit rate 3.5% among 310,000; AID 2546;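 further: Gal4-VP16 expression switched on by copper sulfate through the metallothionein promoter; on the % scale 0 is the no-effect control and ±100 the full control effect; nearly all actives have a fitted effect of over 50% in size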
HEK293 tox: cytotoxic in the GLP-1 receptor inverse agonist counter-screen. HEK293 cAMP-luciferase reporter cells, luminescence, 24 h. Potency, µM (top dose mostly 38.3 µM), for inactives: at the highest dose activity change, negative = inhibition, most hits filed as inhibitors. hit rate 0.13% among 410,000. AID 624418;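 further: loss of luciferase light is scored as toxicity; on the % scale 0 is the no-effect control and ±100 the full control effect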
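To flag toxic compounds, the library was rerun on cells for 24 hr at 37 deg C and 5% CO2. Viability-linked luminescence was captured 12 min after adding luciferase detection reagent.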
* = called active by the depositor; ! = a repeat was not active; [ ] = another dose, or the depositor's remark. The call rests on the fitted dose curve; in most records, active means well fitted curve in the direction sought with a large enough effect; inconclusive means small, poorly fitted or top-dose-only effect, or another doubt; inactive means no such curve, though single readings can be large; an effect the other way counts as inactive or inconclusive. Potency means the concentration at half of the fitted maximal effect.

Screening CCOc1ccc(C(=O)Nc2nc3ccccc3[nH]2)cc1OCC returned GLP-1R agonist 17%, RORgamma inh 1.4µM*, GLP1R inv ag 38%, Gal4-VP16 FLuc 16µM* and HEK293 tox 3%.
For COc1ccc(S(=O)(=O)NCC(c2ccco2)N2CCOCC2)cc1OC (stereo not given) the results were GLP1R inv ag -3% and HEK293 tox 5%.
`CC(=O)O[C@H]1CC[C@@]2(C)C(=CCC3C2CC[C@]2(C)C(c4cccnc4)=CCC32)C1` (stereo not given in full) gave GLP-1R agonist -4%.
For CCc1cc2c(=O)[nH]c(-c3ccccn3)nc2s1 the results were GLP-1R agonist -2%, RORgamma inh inconclusive, GLP1R inv ag inconclusive, Gal4-VP16 FLuc 25µM* and HEK293 tox inconclusive.
For Cc1cn(C)c(CC(=O)Nc2cccc(Cl)c2C)c1C(=O)O the results were GLP1R inv ag 16% and HEK293 tox -3%.
Screening CCC(=O)N1c2ccccc2CC1C(=O)NCCc1ccc(OC)c(OC)c1 (stereo not given) returned GLP1R inv ag -12% and HEK293 tox 25%.
Cc1ccccc1C(=O)c1cccn1CC(=O)NCCCN1CCCCC1 was read as GLP-1R agonist -1%, RORgamma inh 0%, GLP1R inv ag 5%, Gal4-VP16 FLuc 1% and HEK293 tox -5%.
Fc1ccc(-c2ccnc(=S)[nH]2)cc1 was read as GLP-1R agonist -3%, RORgamma inh 3.5µM*, GLP1R inv ag 0%, Gal4-VP16 FLuc 2.8µM* and HEK293 tox 14%.
CCc1ccc(NC(=O)CSc2nccn2-c2ccc(OC)cc2)cc1 was read as GLP1R inv ag 10µM* and HEK293 tox -14%.
Screening O=C(NNC(=S)NCc1ccccc1)c1cccnc1 returned GLP-1R agonist 8%, RORgamma inh -21%, GLP1R inv ag 2%, Gal4-VP16 FLuc -5% and HEK293 tox -5%.
Screening CCCCn1c(=O)c2oc3ccccc3c2n(Cc2cccc(F)c2)c1=O returned GLP1R inv ag 1% and HEK293 tox 2%.
For COc1ccc(C(=O)NC(=S)NCc2cccnc2)cc1OC the results were GLP-1R agonist 13%, RORgamma inh -12%, GLP1R inv ag 14%, Gal4-VP16 FLuc -4% and HEK293 tox 18%.
For Cc1cc(C(F)(F)F)n2nc(-c3ccc(Br)cc3)cc2n1 the results were GLP1R inv ag 7% and HEK293 tox 20%.
C=CCS/C(N)=N\N=C\c1cc(Br)cc([N+](=O)[O-])c1O was read as GLP-1R agonist 7%, RORgamma inh 0.32µM*, GLP1R inv ag 3%, Gal4-VP16 FLuc 3.2µM* and HEK293 tox -1%.
Screening Cc1ccc(-c2nnc(NC3CCCC3)s2)cc1 returned GLP-1R agonist -8%, RORgamma inh 11µM*, GLP1R inv ag inconclusive, Gal4-VP16 FLuc inconclusive and HEK293 tox -7%.
`S=C(NCCc1ccccc1)N/N=C/c1cccc(Cl)c1Cl` gave GLP-1R agonist 17%, RORgamma inh 22µM*, GLP1R inv ag inconclusive, Gal4-VP16 FLuc inconclusive and HEK293 tox inconclusive.
`COc1ccc(S(=O)(=O)N2CCN(Cc3nc4ccc(C)cc4o3)CC2)cc1Cl` gave GLP1R inv ag inconclusive and HEK293 tox 21%.
CC[C@H](C)[C@H](NC(=O)[C@H](Cc1ccc(O)cc1)NC(=O)[C@H](Cc1cnc[nH]1)NC(=O)[C@H](CCCNC(=N)N)NC(=O)[C@H](CC(C)C)NC(=O)[C@H](C)NC(=O)[C@H](CO)NC(=O)[C@H](Cc1ccc(O)cc1)NC(=O)[C@H](Cc1ccc(O)cc1)NC(=O)[C@H](CCCNC(=N)N)NC(=O)[C@H](C)NC(=O)[C@H](CC(C)C)NC(=O)[C@H](CC(=O)O)NC(=O)[C@H](CCC(=O)O)NC(=O)[C@H](C)NC(=O)[C@@H]1CCCN1C(=O)[C@H](C)NC(=O)[C@H](CC(=O)O)NC(=O)[C@H](CCC(=O)O)NC(=O)CNC(=O)[C@@H]1CCCN1C(=O)[C@H](CC(N)=O)NC(=O)[C@H](CC(=O)O)NC(=O)[C@@H]1CCCN1C(=O)[C@H](CCCCN)NC(=O)[C@H](CO)NC(=O)[C@@H]1CCCN1C(=O)[C@@H](N)Cc1ccc(O)cc1)C(=O)N[C@@H](CC(N)=O)C(=O)N[C@@H](CC(C)C)C(=O)N[C@@H](CC(C)C)C(=O)N[C@H](C(=O)N[C@@H](CCCNC(=N)N)C(=O)N1CCC[C@H]1C(=O)N[C@@H](CCCNC(=N)N)C(=O)N[C@@H](Cc1ccc(O)cc1)C(N)=O)[C@@H](C)O was read as RORgamma inh 7% and Gal4-VP16 FLuc -4%.
`O=C(NCc1ccco1)Nc1cccc(-c2ccccc2)c1` gave GLP-1R agonist 8%, GLP1R inv ag inconclusive and HEK293 tox 4%.
`Cc1nnc(NCc2ccc(F)cc2)c2c1nnn2Cc1ccccc1Cl` gave GLP1R inv ag 23% and HEK293 tox -3%.
For CCc1ccc(O)c(N=Cc2cccc(C)c2O)c1 the results were GLP-1R agonist -5%, RORgamma inh 11µM*, GLP1R inv ag 139%, Gal4-VP16 FLuc inconclusive and HEK293 tox -31%.
For O=C1C=CC2=C3c4cc(O)c(O)cc4C[C@@]3(O)COC2=C1 the results were RORgamma inh -45% and Gal4-VP16 FLuc -5%.
For N[C@@H](Cc1cc(-c2ccc(Cl)cc2Cl)cc(CP(=O)(O)O)c1O)C(=O)O the results were RORgamma inh -13% and Gal4-VP16 FLuc 2%.
For Clc1ccc(CN2CCC(c3nc4ccc(Cl)cc4[nH]3)CC2)cc1 the results were GLP-1R agonist -39%, RORgamma inh -2%, GLP1R inv ag 7.9µM*, Gal4-VP16 FLuc -6% and HEK293 tox inconclusive.
For Fc1ccc2[nH]c3c(N4CCc5ccccc5C4)ncnc3c2c1 the results were GLP-1R agonist 13%, RORgamma inh 11µM*, GLP1R inv ag inconclusive, Gal4-VP16 FLuc 3.2µM* and HEK293 tox inconclusive.
For CC(C)Cn1c(-c2ccccc2)nc2ccccc2c1=O the results were GLP-1R agonist 7%, RORgamma inh 21%, GLP1R inv ag 2.8µM*, Gal4-VP16 FLuc 14% and HEK293 tox -6%.
Screening NCCCCCc1nnc(SCc2ccc(Cl)c(Cl)c2)o1 returned GLP-1R agonist -10%, RORgamma inh inconclusive, GLP1R inv ag 0%, Gal4-VP16 FLuc 10µM* and HEK293 tox -5%.
`CCOc1c(OC(C)=O)ccc(/C=C/c2ccc3cccc(OC(C)=O)c3n2)c1[N+](=O)[O-]` gave GLP-1R agonist -25%, RORgamma inh 3.2µM*, GLP1R inv ag 0%, Gal4-VP16 FLuc 3.5µM* and HEK293 tox -54%.
`CCCc1ccc(-c2cc(C(=O)N/N=C/c3ccc([N+](=O)[O-])o3)c3ccccc3n2)cc1` gave GLP-1R agonist -5%, RORgamma inh 7.1µM*, GLP1R inv ag inconclusive, Gal4-VP16 FLuc 8.9µM* and HEK293 tox -25%.
For C[C@H]1OC(=O)CC[C@@H]2[C@]1(C)CCC1[C@@]2(C)CC[C@@]2(C)C3CC(C)(C)CC[C@]3(CO)CC[C@]12C (stereo not given in full) the results were RORgamma inh -17% and Gal4-VP16 FLuc 6%.
For O=C(c1ccc(F)cc1)C1CCN(CCn2c(=S)[nH]c3ccccc3c2=O)CC1 the results were GLP-1R agonist 4%, RORgamma inh 7.9µM*! and Gal4-VP16 FLuc 14µM*!.
